Inconclusive results are not listed. Values without a mark were called inactive. Activity calls are given as the source filed them. The call rests on the fitted dose curve. Residues, ends and D or L forms follow the SMILES beside them.

We go through 39 molecules from PubChem BioAssay (Tox21).
On the % scale 0 is the no-effect control and ±100 the full control effect; potency means the concentration at half of the fitted maximal effect.

Chain of Acetylcholinesterase (Homo sapiens) (P22303 whole entry, looked up): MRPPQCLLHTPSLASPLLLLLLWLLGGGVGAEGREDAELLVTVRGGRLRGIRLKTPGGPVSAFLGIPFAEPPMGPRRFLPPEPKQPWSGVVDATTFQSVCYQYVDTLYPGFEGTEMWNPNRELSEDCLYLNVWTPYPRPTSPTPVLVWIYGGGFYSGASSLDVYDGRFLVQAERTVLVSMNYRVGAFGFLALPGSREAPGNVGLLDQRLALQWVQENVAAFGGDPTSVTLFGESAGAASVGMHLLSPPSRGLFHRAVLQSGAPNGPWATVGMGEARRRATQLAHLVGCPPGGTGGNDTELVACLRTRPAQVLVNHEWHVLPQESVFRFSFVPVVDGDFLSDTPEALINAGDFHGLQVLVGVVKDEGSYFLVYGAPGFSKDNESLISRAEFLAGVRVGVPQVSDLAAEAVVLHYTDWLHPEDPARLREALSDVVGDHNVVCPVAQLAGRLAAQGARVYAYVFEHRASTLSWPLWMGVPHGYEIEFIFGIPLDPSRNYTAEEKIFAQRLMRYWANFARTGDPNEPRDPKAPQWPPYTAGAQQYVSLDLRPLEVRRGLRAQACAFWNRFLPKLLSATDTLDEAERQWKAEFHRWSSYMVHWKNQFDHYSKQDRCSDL

The target of the assay is Acetylcholinesterase (Homo sapiens) (UniProt P22303). Description: Acetylcholinesterase (AChE) small molecule antagonists: fluorescence cell-based qHTS assay (AID 1347398). Further: nearly all actives have a fitted effect of over 50% in size. The conditions noted are these: SH-SY5Y cells; Potency: AChE activity; outcome: AChE activity; series mostly up to 115 µM; activity change, negative = inhibition: at the top concentration. An outline of the steps:
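Human SH-SY5Y cells were plated overnight at 37 C, exposed to compound for 30 min at 37 C, 5% CO2, then given acetylthiocholine plus Thiolite Green for 40 min at room temperature; thiocholine fluorescence (Ex/Em 490/520 nm) reports endogenous AChE activity.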
As to `CCOC(=O)COC(=O)c1cc(Oc2ccc(C(F)(F)F)cc2Cl)ccc1[N+](=O)[O-]`, the “activity change, negative = inhibition” value is 3.52%.

`CCCCCCC(=O)OCC`: the “activity change, negative = inhibition” value was -5.64%.

On to `CC(=O)N[C@@H](CO)C(=O)N[C@@H](CC(=O)O)C(=O)N[C@@H](CCCCN)C(=O)N1CCC[C@H]1C(=O)O` (Ac-SDKP-OH), for which the “activity change, negative = inhibition” value was 1.49% [at 53.7 µM]. With `Nc1ccc(F)cc1`, the “activity change, negative = inhibition” value is 2.06%. Regarding `C=CC(=O)O`, the “activity change, negative = inhibition” value was 4.33% [at 53.7 µM]. The same measure, in the same setting: the same measure for `CC1=CCCC(C)(C)C12CCC(C)O2` (centres undefined): -1.21%; for `CCCCC`: -18.1%; for `CCCCCCC(C)Nc1ccc(Nc2ccccc2)cc1` (centres undefined): -22.7%.

Take `CC/C=C\CCOC(C)=O`: the “activity change, negative = inhibition” value is -0.509%. Same read-out and setting: the same measure for `CCCCCCCCCCCBr`: 0.014% [at 53.7 µM]. Same read-out and setting: the same measure for `CC(COc1ccccc1)NN` (centres undefined): 2.68% [at 53.7 µM]; for `Nc1cnn([C@@H]2O[C@H](CO)[C@@H](O)[C@H]2O)c(=O)n1`: 8.53%.

On to `CN(CCCN1c2ccccc2CCc2ccccc21)CC(=O)c1ccc(Cl)cc1`, for which the “activity change, negative = inhibition” value was -12.4% [at 53.7 µM]. On to `CC(C)=CCC[C@H](C)CCO`, for which the “activity change, negative = inhibition” value was 5.33%. Still for that read-out and setting: with `COc1cc(Cl)ccc1Oc1ccc(Cl)cc1Cl` the figure was -14.9%. On the same count and under the same terms, with `CC1=C2[C@H](/C=C(\C)C(=O)O)CC[C@@H](C)[C@H]2CC1` the figure was -6.02%. As to `CCOCCOCCOC(C)=O`, the “activity change, negative = inhibition” value was 6.39%. Turning to `COc1ccc(Cl)cc1C`, the “activity change, negative = inhibition” value is 3.77%. Regarding `CC(C)(c1ccc(Oc2ccc3c(c2)C(=O)OC3=O)cc1)c1ccc(Oc2ccc3c(c2)C(=O)OC3=O)cc1`, the “activity change, negative = inhibition” value was -1.02%. Still for that read-out and setting: the same measure for `COCCCOCCCOC`: -0.694%. Still for that read-out and setting: with `O=C(N[C@@H](c1ccccc1)[C@@H]1CCCCN1)c1cccc(C(F)(F)F)c1Cl` the figure was -9.92%.

Consider `C=CCOc1nc(OCC=C)nc(OCC=C)n1`, for which the “activity change, negative = inhibition” value was -6.89%. The same measure, in the same setting: the same measure for `Cc1cccc(C)c1NC(=O)CN(CC(=O)O)CC(=O)O`: 15.7% [at 53.7 µM]. Turning to `O=S(=O)(O)c1ccc2cc(O)c(S(=O)(=O)O)cc2c1`, the “activity change, negative = inhibition” value is 1.52%. In the case of `CCC(C)(C)C1CCC(=O)CC1`, the “activity change, negative = inhibition” value is 1.24%. `COC(=O)CCCCCCCCC(=O)OC`: the “activity change, negative = inhibition” value was -5.33%. Still for that read-out and setting: the same measure for `CC(C)(C)c1cc(C=O)cc(C(C)(C)C)c1O`: 16.9% [at 53.7 µM]; for `CCc1nccnc1C`: 5.53%.

For the molecule `O=C1C=CC(=O)N1c1cccc(N2C(=O)C=CC2=O)c1`, the Potency was 44.8 µM (active).

On to `COC(=O)C1CC(=O)C(C(=O)OC)CC1=O` (centres undefined), for which the activity change, negative = inhibition was 1.15% [at 10.5 µM]. The same measure, in the same setting: with `[Ca+2]` the figure was -0.689%. With `c1ccc(-c2nc3ccccc3[nH]2)cc1`, the “activity change, negative = inhibition” value was -19.5%. For `OC(CN1CCC(Cc2ccc(F)cc2)CC1)c1ccc(Cl)cc1` (centres undefined), the “activity change, negative = inhibition” value is 3.42% [at 53.7 µM]. Turning to `O=C(O)/C=C/c1ccccc1`, the “activity change, negative = inhibition” value was 0.0058%. In the case of `OC[C@@H](O)[C@H](O)[C@@H](O)[C@@H](O)CO`, the “activity change, negative = inhibition” value was 1.59%. Same read-out and setting: with `CC(C)(C)NCC(O)COc1ccc(NC(=O)NC2CCCCC2)cc1` (centres undefined) the figure was -1.95% [at 53.7 µM].

As for `Clc1cc(Cl)c2c(c1)N=C1CCCCCN1C2`, the Potency was 0.617 µM (active). For the molecule `CC12CCC(C(=O)C1=O)C2(C)C` (centres undefined), the “activity change, negative = inhibition” value was 0.721%.

For the molecule `NS(=O)(=O)c1cc(C(=O)NN2C[C@H]3[C@H]4CCC(C4)[C@H]3C2)ccc1Cl`, the “activity change, negative = inhibition” value was -1.05% [at 53.7 µM].
